High-throughput results: PubChem, several laboratories
Rows were chosen to be rich in hits. Some 2.6% of all compounds tested hit in one or more screens of this group.
LGR2 inh: inhibitors of bursicon-induced Drosophila LGR2 receptor cAMP signaling; HEK293 LGR2, CRE-luciferase, bursicon-stimulated, 4 h; 380,000 tested, 0.35% active; AID 720647; inhibition, % at 9.99 µM;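 active means drop in luminescence signal, shown as inhibition above about 50% in the replicate tests, limit read from the data, passing the limit was not always enough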;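 further: agonist challenge used bursicon conditioned medium at about half maximal strength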
CF NFkB block: blocks PAF-induced NF-kB reporter in cystic fibrosis cells | 360,000 tested, 0.86% active | inhibition, % at 5 µM | KKLEB NF-kB-GFP reporter, GFP fluorescence overnight;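 active means at least 50% inhibition at 5 µM, scaled per plate between neutral and stimulator controls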;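 further: PAF is a Pseudomonas aeruginosa culture filtrate used as stimulus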
TROY NFkB inh: blocks TROY-dependent signaling in reporter cells; Q293 LMP1-TROYcd NF-kB luciferase reporter, 4 h; inhibition, % at 10 µM; 360,000 tested, 0.98% active;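 active means compounds whose plate-normalised and pattern-corrected inhibition of the luciferase reporter signal at the single screening dose is 50% or more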
TWEAK Fn14 block: inhibitors of TWEAK-Fn14 interaction signaling | TWEAK-stimulated Fn14 reporter cells, luciferase luminescence, 8 h | inhibition, % at 10 µM | 360,000 tested, 2% active; in the data active means inhibition above about 50%
KKLEB tox: reduces viability of KKLEB cystic fibrosis airway cells. KKLEB CF airway cells viability, ATPlite luminescence, overnight; stronger effect = lower value; cells stimulated with P. aeruginosa culture filtrate. 360,000 tested, 0.36% active. AID 602141. activity change (cytotoxicity), % at 5 µM;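 active means corrected activity change at or below -50% at 5 µM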
EWS-Fli inh: blocks EWS/Fli oncoprotein-driven transcription; A673 NR0B1-luciferase reporter, viability-normalised; inhibition, % at 12.6 µM; 350,000 tested, 0.67% active; AID 651661;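 active means mean inhibition of at least 50% after viability correction, with every replicate also passing that limit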;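 further: firefly luciferase signal divided by Alamar Blue viability fluorescence both relative to DMSO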
Numbers stand for hits; . = inactive; / = no result given.

SMILES	LGR2 inh	CF NFkB block	TROY NFkB inh	TWEAK Fn14 block	KKLEB tox	EWS-Fli inh
O=C(CC[C@H]1O[C@@H](n2ccc(=O)[nH]c2=O)[C@H](O)[C@@H]1O)N[C@@H](Cc1ccccc1)C(=O)NCC1CCCO1 (stereo partly specified)	.	.	54.0	.	.	.
CC(=O)N(C)C[C@H]1Oc2ncc(-c3cncnc3)cc2C(=O)N([C@H](C)CO)C[C@H]1C	.	/	/	/	/	.
COCC(=O)Nc1ccc2c(c1)[C@H]1C[C@@H](CC(=O)NCc3ccccc3F)O[C@@H](CO)[C@H]1O2	.	/	/	/	/	.
COc1ccc(C(=O)O/N=C(\N)c2ccccc2)cc1	79.5	.	.	81.5	.	.
COc1ccccc1Nc1nc(-c2sc(NC(=O)c3ccccc3)nc2C)cs1	.	.	.	.	.	.
CCOC(=O)c1cc(C)n(CCc2ccccc2)c1C	/	.	.	.	.	/
C[C@@H]1CN([C@H](C)CO)C(=O)Cc2cc(NS(=O)(=O)c3cn(C)cn3)ccc2O[C@@H]1CN(C)Cc1ccc(Cl)c(Cl)c1	.	/	/	/	/	.
NC(=O)c1ccc2c(c1)OCCO2	/	.	/	.	.	/
Cc1cc(C(=O)Nc2cccc3c2O[C@H](CN(C)S(=O)(=O)c2ccc(F)cc2)[C@@H](C)CN([C@@H](C)CO)C3=O)n(C)n1	.	/	/	/	/	.
O=C1C(Cl)=C(NC(=O)c2ccccc2)C(=O)C(Cl)=C1NC(=O)c1ccccc1	.	52	.	.	.	.
Cc1cc(C(F)(F)F)c2c(C)nn(-c3ccccc3)c2n1	.	.	.	.	.	.
c1ccc2c(c1)nc(Nc1ccc(N3CCCCC3)cc1)c1nncn12	.	.	.	51	.	.
CC(C)C#Cc1ccc2c(c1)O[C@@H](CN(C)C(=O)c1ccccn1)[C@H](C)CN([C@@H](C)CO)S2(=O)=O	.	/	/	/	/	.
C[C@H](CO)N1C[C@H](C)[C@@H](CN(C)S(=O)(=O)c2ccc(Cl)cc2)Oc2ccc(NC(=O)CCCN(C)C)cc2C1=O	.	/	/	/	/	.
C[C@@H]1CN([C@@H](C)CO)S(=O)(=O)c2ccc(C#CC3CC3)cc2O[C@@H]1CN(C)C(=O)c1cnccn1	.	/	/	/	/	.
O=C(CSCC(=O)N1CCCCC1)Nc1nc(-c2cccs2)cs1	.	.	.	.	.	.
O=C(NCC[C@@H]1CC[C@H](NC(=O)C2CCC2)[C@H](CO)O1)c1cnccn1	.	/	/	/	/	.
Nc1nonc1-n1nnc(C(=O)N/N=C/c2cccc(O)c2)c1CN1CCCC1	.	.	.	.	.	.
O=C1OC(/C(=C\Nc2ccc(F)cc2F)[N+](=O)[O-])c2ccccc21 (stereo unspecified)	.	.	.	51	.	.
COc1ccc2nc(SCC(=O)Nc3ccc4sc(C)nc4c3)c(C#N)cc2c1	/	.	.	.	-62	/
COCCn1c(C)cc(C2=NNC(=Nc3ccccc3F)SC2)c1C	/	.	89	105	.	/
CCOC(=O)N1CCN(S(=O)(=O)c2ccc(C(=O)Nc3nc4c(s3)CC(C)CC4)cc2)CC1 (stereo unspecified)	/	.	.	.	-62	/
Cc1ccc(CCNC(=O)C2CCCN(S(C)(=O)=O)C2)cc1 (stereo unspecified)	.	.	.	.	.	.
COc1cccc(NC(=O)N[C@@H]2C=C[C@@H](CC(=O)N3CCCCC3)O[C@@H]2CO)c1	.	/	/	/	/	/
CN(C)Cc1c(C(=O)N/N=C/c2cccc(OCc3ccc(F)cc3)c2)nnn1-c1nonc1N	.	.	.	.	.	.
SMILES	LGR2 inh	CF NFkB block	TROY NFkB inh	TWEAK Fn14 block	KKLEB tox	EWS-Fli inh
COc1ccc(N(C(=O)CCl)C(C(=O)NCCc2ccccc2)c2cccs2)cc1 (stereo unspecified)	.	90	.	60	-92	.
CCOP(=O)(OCC)C(NC(=O)C(F)(F)F)c1ccccc1 (stereo unspecified)	.	.	63	.	.	.
Cc1cc(C(=O)COc2ccccc2C(N)=O)c(C)n1CC1CCCO1 (stereo unspecified)	.	.	.	.	.	.
O=C(c1ccccc1F)N1CCN(c2ccc([N+](=O)[O-])c(NCc3cccnc3)c2)CC1	.	.	.	71.8	.	.
N#C[C@@H]1[C@@H](c2ccc(C3=CCCC3)cc2)[C@@H](CO)N1C(=O)NC1CCCCC1	.	/	/	/	/	.
CCCNC(=O)C(=O)Nc1ccc2c(c1)N(S(=O)(=O)c1cccs1)CCC2	.	.	.	.	.	.
O=C(COC(=O)c1cccs1)c1ccc2c(c1)OCCO2	82	.	75	61	.	.
CN1[C@H](C(=O)N2CCc3ccccc3C2)[C@@H](CO)[C@@H]2Cn3c(ccc(-c4ccncc4)c3=O)[C@@H]21	.	/	/	/	/	.
COCCOC(=O)C1=C(C)NC(SCC(=O)NC(C)(C)C)=C(C#N)C1c1ccco1 (stereo unspecified)	/	.	.	.	.	.
c1cc2c(cc1Nc1nc(-c3ccc4c(c3)OCO4)cs1)OCCO2	/	.	.	56	.	/
COc1cc(Cn2c3ccc(NC(=O)CCc4cccnc4)cc3c(=O)n2C)ccc1F	.	.	.	.	.	.
COc1ccc(CN(C)C[C@H]2OCCCC[C@@H](C)Oc3ccc(NC(=O)Nc4ccc(F)cc4)cc3C(=O)N([C@H](C)CO)C[C@H]2C)cc1	.	/	/	/	/	67
CCC(C)n1ncn(-c2ccc(N3CCN(c4ccc(OCC5COC(Cn6cncn6)(c6ccc(Cl)cc6Cl)O5)cc4)CC3)cc2)c1=O (stereo unspecified)	.	63.4	.	.	.	.
CC(C)Oc1ccc(F)cc1-c1cc(C(=O)NCc2ccc(C(F)(F)F)cc2)[nH]n1	.	.	.	.	.	.
CCOC(=O)c1cc([N+](=O)[O-])sc1NC(=O)CC	.	.	.	99.1	.	.
CCCNC(=O)N(C)C[C@@H]1Oc2ncc(C#CCC(C)C)cc2C(=O)N([C@H](C)CO)C[C@H]1C	.	/	/	/	/	.
COc1ccc(OC)c(NC(=O)c2cccc(N3C(=O)C4C5C=CC(C6CC56)C4C3=O)c2)c1 (stereo unspecified)	.	.	.	52.6	.	.
O=C(Nc1ccc([N+](=O)[O-])cc1)Nc1ccc(OC(F)F)c(Cl)c1	.	64.1	60.9	82.3	-69.2	/
COc1cc(OC)c(C(=O)/C=C/c2ccccc2)c(O)c1O	.	.	.	64	.	.
